Compound activity (PubChem)
A549 tox = A549 cytotoxicity, counter-screen for Nrf2 inhibitors; Potency, µM (highest dose often 46 µM), hits mostly inhibitors; A549 ARE-Fluc cells, CellTiter-Fluor viability, 18-24 h; 390,000 tested, 0.16% active
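A549 ARE_Fluc cells in 5% FBS OPTI-MEM were exposed to compounds in concentration-response for 18-24 h at 37 deg C. Viability was read by CellTiter-Fluor fluorescence (Ex 405/Em 525) after 30 min, before the luciferase read.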
Nrf2 inh = blocks Nrf2 signaling. A549 ARE-Fluc reporter, luciferase luminescence, 18-24 h. Potency, µM (titrated, usually from 46 µM), most hits filed as inhibitors. 360,000 tested, 2.1% active. AID 504444; note: nearly all actives have a fitted effect of over 60% in size
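Two sequential reads on A549 ARE_Fluc cells exposed to compound for 18-24 h: a CellTiter-Fluor fluorescence read for viability, then a luciferase luminescence read for Nrf2/ARE activity.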
Rango-impB inh = Rango-importin beta binding inhibition; Q14974; Rango CFP/YFP FRET sensor + importin beta, 45 min; Potency, µM (doses to about 92.2 µM); 340,000 tested, 0.031% active; AID 540263; calls by dose curve; note: nearly all actives have a fitted effect of over 15% in size
Target sequence (Q14974 whole entry, looked up): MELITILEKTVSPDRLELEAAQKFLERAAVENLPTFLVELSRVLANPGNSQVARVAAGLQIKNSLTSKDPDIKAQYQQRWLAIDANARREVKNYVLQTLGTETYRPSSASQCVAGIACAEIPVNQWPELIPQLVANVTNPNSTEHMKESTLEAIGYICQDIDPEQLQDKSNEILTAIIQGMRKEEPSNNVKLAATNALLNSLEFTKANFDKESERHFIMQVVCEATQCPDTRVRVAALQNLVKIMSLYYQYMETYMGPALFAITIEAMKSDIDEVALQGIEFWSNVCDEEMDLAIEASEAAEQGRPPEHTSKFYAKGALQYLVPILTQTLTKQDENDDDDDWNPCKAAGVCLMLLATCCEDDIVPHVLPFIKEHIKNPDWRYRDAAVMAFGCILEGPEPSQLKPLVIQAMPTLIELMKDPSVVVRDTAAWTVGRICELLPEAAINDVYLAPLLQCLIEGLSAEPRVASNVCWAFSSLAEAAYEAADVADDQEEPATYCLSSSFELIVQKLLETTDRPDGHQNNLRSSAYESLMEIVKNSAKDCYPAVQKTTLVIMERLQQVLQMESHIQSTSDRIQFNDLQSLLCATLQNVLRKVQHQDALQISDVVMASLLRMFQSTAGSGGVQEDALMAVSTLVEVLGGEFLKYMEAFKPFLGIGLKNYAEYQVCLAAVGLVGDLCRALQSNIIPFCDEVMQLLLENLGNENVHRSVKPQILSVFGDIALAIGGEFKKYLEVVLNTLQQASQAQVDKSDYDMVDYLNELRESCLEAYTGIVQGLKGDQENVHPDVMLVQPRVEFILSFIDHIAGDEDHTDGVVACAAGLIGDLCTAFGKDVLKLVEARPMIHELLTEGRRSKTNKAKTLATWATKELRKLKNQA
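FRET biosensor (snurportin 1 IBB flanked by EYFP and cerulean), 50 nM, with compound 5 min, then 0.125 microM importin beta in PBS, 1 mM DTT, 0.02% Tween-20, 0.1% BSA. CFP/YFP ratio read after 45 min at room temperature; pre-read flags interference.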
Nrf2 ARE act = activators of Nrf2 (ARE) signaling. AREc32 ARE-luciferase reporter (MCF7-derived line), luminescence, 24 h. Potency, µM (series often up to 46.1 µM), hits mostly activators. 410,000 tested, 0.31% active. AID 624171; note: nearly all actives have a fitted effect of over 65% in size
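AREc32 cells carrying an ARE-driven firefly luciferase reporter were seeded at 1000 cells/well in OPTI-MEM with 5% FBS, then exposed to compound for 24 hr at 37 deg C. Luminescence was read with Steady-Glo after 30 min at RT.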
Rango dissoc inh = prevents RanGTP from dissociating the Rango-importin beta complex; AID 540253; O95149+P62826; Biochemical FRET Rango-importin beta, RanGTP-induced dissociation; Potency, µM (doses to about 46.1 µM); 340,000 tested, 0.071% active; calls by dose curve; note: nearly all actives have a fitted effect of over 45% in size
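Compounds preincubate 5 min with complex of recombinant Rango and importin beta in PBS with 1 mM DTT. Ran (0.6 uM) loaded with 2 mM GTP plus 0.2 uM RCC1 starts dissociation; FRET is recorded 45 min later.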
Of the large screens only hits and unclear results are named; the others gave an inactive call. An excerpt weighted towards active compounds, which were near 2.3% of everything screened. Unless noted, calls come from the whole dose curve; as a rule, active = well fitted curve in the direction sought with a large enough effect; inconclusive = small, poorly fitted or top-dose-only effect, or another doubt; inactive = no such curve, though single readings can be large; an effect the other way counts as inactive or inconclusive.

CCCC[n+]1c2ccccc2cc2ccccc21	Rango-impB inh inconclusive, Rango dissoc inh inconclusive
CC1Sc2ccc(S(=O)(=O)N3CCN(c4cccc(Cl)c4)CC3)cc2NC1=O (centres undefined)	none
CCCCOc1ccccc1NC(=O)CC1Sc2ccccc2NC1=O (centres undefined)	none (no result: Rango-impB inh, Rango dissoc inh)
O=C(CNC(=O)c1ccccc1)OC(C(=O)Nc1cc(C(F)(F)F)ccc1Cl)c1ccccc1 (centres undefined)	none
CCOc1ccc(/C=C/C(=O)c2cc(Br)ccc(=O)c2O)cc1	Nrf2 inh 16µM
C=CCN1c2ccccc2[C@]23C[C@@H](C(=O)OC)N(C(=O)c4ccc(Br)cc4)C2=NC(C(=O)OC)=C(C(=O)OC)[C@H]13	A549 tox inconclusive, Nrf2 inh inconclusive
COc1cc(/C=C/C(=O)OC(C)C(=O)Nc2c(C)n(C)n(-c3ccccc3)c2=O)ccc1O (centres undefined)	Rango-impB inh inconclusive, Rango dissoc inh 23µM
CCSc1nnc(NC(=O)C(CC)(C(F)(F)F)C(F)(F)F)s1	A549 tox inconclusive, Nrf2 inh 15µM
CC(C)(C)OC(=O)N1CCCC(C(=O)Nc2cccc(C(=O)NCCCc3ccccc3)c2)C1 (centres undefined)	Nrf2 inh inconclusive
COc1ccc(/C=C2\CCC/C(=C\c3ccc(OC)c(OC)c3OC)C2=O)c(OC)c1OC	A549 tox inconclusive, Nrf2 inh 8.2µM
Cc1ccc(NC(=O)c2cccc(OCc3c(C)noc3C)c2)c(C)c1	Nrf2 inh inconclusive
CC(=O)Nc1c([N+](=O)[O-])cc2[nH]c(=O)[nH]c2c1[N+](=O)[O-]	none
Cc1c(Cl)cccc1NC(=O)c1cc(-c2cccs2)on1	Nrf2 ARE act inconclusive (no result: Rango-impB inh, Rango dissoc inh)
COc1ccccc1C1Nc2c(sc3nc(C)cc(C)c23)C(=O)N1c1ccccc1 (centres undefined)	none (no result: Rango-impB inh, Rango dissoc inh)
O=C(c1ccco1)N1CCN(c2nc(C3CC3)nc3c2nnn3Cc2ccccc2Cl)CC1	Nrf2 inh 16µM
CSCC[C@H](NC(=O)c1cccc(S(=O)(=O)N2CCN(C)CC2)c1)c1nc2ccccc2[nH]1	none
COc1ccc2nc(NC(=O)c3nc(S(=O)(=O)Cc4ccccc4)ncc3Cl)sc2c1	A549 tox inconclusive, Nrf2 ARE act inconclusive (no result: Rango-impB inh, Rango dissoc inh)
CC(C)(C)OC(=O)N(Cc1ccccc1)Cc1cccc(OCc2cccc(NC(=O)C3CC3)c2)c1	Nrf2 inh 26µM
Cn1nc(-c2ccc(C(=O)Nc3ccc(F)cc3)cc2)c2ccccc2c1=O	Nrf2 inh 18µM
CC(C)n1c(-c2ccco2)csc1=Nc1cccnc1	Nrf2 inh 13µM
O=C(N/N=C/c1ccc[nH]1)c1ccccc1OCc1ccc(F)cc1	none
COc1ccccc1NS(=O)(=O)c1cc(NC(=O)c2ccc(Cl)nc2)ccc1Cl	A549 tox inconclusive, Nrf2 inh 23µM
CCCn1c2c(c(=N)c3c1CCC3)CCCC2	Nrf2 inh inconclusive
N#Cc1cccc(NS(=O)(=O)c2ccc3c(c2)CCC(=O)N3)c1	none (no result: Rango-impB inh, Nrf2 ARE act, Rango dissoc inh)
CC(=O)N1CCc2cc(S(=O)(=O)NC3CCCc4ccccc43)ccc21 (centres undefined)	Nrf2 inh 6.3µM
Cc1ccc(CNC(=O)c2nn(C)c3c2CS(=O)(=O)c2ccccc2-3)cc1	none
CCCc1c(C(=O)Nc2cc(C(C)(C)C)on2)cnn1-c1ccccc1	Nrf2 inh 6.5µM
Cc1ccc(-c2nnc(-c3cccc(Br)c3)o2)cc1	Nrf2 inh inconclusive, Nrf2 ARE act inconclusive
COc1ccc(C(=O)C2CCCN(Cc3cnc(N4CCOCC4)s3)C2)cc1F (centres undefined)	Nrf2 inh inconclusive
COc1ccc(C(=O)NCCN2CCOCC2)cc1S(=O)(=O)Nc1ccc(C)cc1	none
COc1ccc(C2Nc3ccccc3C(=O)N2Cc2ccc(C(F)(F)F)cc2)cc1COc1ccc(NC(C)=O)cc1 (centres undefined)	Nrf2 inh inconclusive (no result: Rango-impB inh, Nrf2 ARE act, Rango dissoc inh)
CCOc1ccccc1-c1nc(-c2ccc(NC(=O)Cc3ccc(OC)cc3)cc2)no1	Nrf2 inh 21µM, Rango-impB inh inconclusive
CCOC(=O)C1=C(c2ccccc2)NC(SCC(=O)Nc2ccc(C)cc2)=C(C#N)C1c1ccco1 (centres undefined)	Nrf2 inh 21µM, Rango-impB inh inconclusive
Nc1ccccc1SC(CC(=O)c1ccccc1)c1cccc([N+](=O)[O-])c1 (centres undefined)	Nrf2 ARE act 5.01µM (no result: A549 tox, Nrf2 inh, Rango-impB inh, Rango dissoc inh)
O=C(c1ccc(S(=O)(=O)NCC2CCCO2)cc1)N1CCN(c2ccccc2F)CC1 (centres undefined)	none
CCOc1ncccc1-c1nc(-c2cccs2)no1	Nrf2 inh inconclusive, Nrf2 ARE act 10µM
COc1ncccc1C(=O)N1CCCC(N2CCN(c3ccc(F)cc3)CC2)C1 (centres undefined)	none
CCc1nnc2sc(-c3ccc(NC(=O)c4ccc5c(c4)OCCO5)cc3)nn12	Nrf2 inh 2.59µM
Clc1ccc2c(NCc3ccccn3)ncnc2c1	Nrf2 ARE act 6.3µM (no result: Nrf2 inh)
CN(c1nnc(NC(=O)Nc2ccc(Br)cc2)s1)C1CCCCC1	none (no result: Rango-impB inh, Rango dissoc inh)
Cc1cc(OCC(=O)Nc2ccncc2)ccc1Cl	Nrf2 inh inconclusive
Cc1ccc(NS(=O)(=O)c2cc3c(cc2Cl)CCC(=O)N3)cc1Cl	none (no result: Rango-impB inh, Nrf2 ARE act, Rango dissoc inh)
COc1ccccc1-c1nn(-c2ccccc2)cc1C(=O)N1CCc2ccccc2C1	A549 tox inconclusive, Nrf2 inh 21µM
COC(=O)c1ccc(CNC(=O)COC(=O)/C=C/c2ccc(O)c(OC)c2)cc1	Rango-impB inh inconclusive, Rango dissoc inh 18µM
O=C(CNC(=O)c1cccc(Cl)c1)OC(C(=O)Nc1cc(C(F)(F)F)ccc1Cl)c1ccccc1 (centres undefined)	Nrf2 inh 23µM (no result: Rango-impB inh, Nrf2 ARE act, Rango dissoc inh)
O=C(c1ccc(S(=O)(=O)NCC2CCCO2)cc1)N1CCN(c2cccc(Cl)c2)CC1 (centres undefined)	Nrf2 inh 13µM, Rango dissoc inh inconclusive
COc1ccccc1NS(=O)(=O)c1cc(NC(C)=O)ccc1N1CCCCC1	Nrf2 inh inconclusive
CCOC(=O)C1CCN(S(=O)(=O)CCNC(=O)c2ccc(F)cc2)CC1	none
O=C(NCc1cccc(Cl)c1)c1c2c(nc3ccccc13)C(=O)N(C1CCCCC1)C2	none (no result: Rango-impB inh, Rango dissoc inh)
Cc1nc2ccc(NS(=O)(=O)c3ccc(Br)cc3)cc2s1	Nrf2 inh 15µM, Rango-impB inh inconclusive
O=C(N/N=C/c1ccc(OC(F)F)cc1OC(F)F)c1ccc(Br)cc1	none
O=C(CCl)Nc1cccc2ncccc12	A549 tox 23µM, Nrf2 inh 16µM, Rango-impB inh inconclusive, Nrf2 ARE act inconclusive
O=C(NNC(=O)c1cc(-c2ccccc2)nc2ccccc12)c1csc(N2CCOCC2)n1	none
C/C(N)=C(/C#N)C(=O)CSc1nc2scc(-c3ccccc3)c2c(=O)n1C	Nrf2 inh 15µM
O=C(Nc1nnc(-c2ccco2)s1)c1ccccc1	Nrf2 inh inconclusive, Nrf2 ARE act inconclusive
Cc1ccc2[nH]c3c(N4CCN(Cc5ccccc5)CC4)ncnc3c2c1	A549 tox inconclusive, Nrf2 inh 9.2µM
CC1CCN(S(=O)(=O)c2ccc3c(c2)C(=NO)c2cc(S(=O)(=O)N4CCC(C)CC4)ccc2-3)CC1	A549 tox 5.2µM, Nrf2 inh 4.1µM
